The campaign covered roughly 94,000 compounds. About 6,200 (6.6%) were called active. About 31% were inconclusive and are not listed. This is one part of a sample in which actives are shown more often than they occur. Values without a mark were called inactive. Calls come from the whole dose curve; as a rule, active = well fitted inhibition curve with a large enough effect; inconclusive = small, poorly fitted or top-dose-only effect; inactive = flat fitted curve, though single readings scatter.
test: Cytotoxic Profiling in HEK 293 Cell Line of Diverse Libraries Using Quantitative High-Throughput Screening; conditions: HEK 293 viability, ATP luminescence (CellTiter-Glo), 48-72 h; series mostly up to 115 µM; activity change, negative = cytotoxicity: at the top concentration; note: nearly all actives have a fitted effect of over 60% in size
In short: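 HEK 293 cells at 250 cells/well were exposed to compounds by pintool transfer for 48 or 72 hr at 37 degree Celsius, 5% CO2. Viability was read as ATP-coupled luminescence with CellTiter-Glo after 10 min at room temperature.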
% is set by controls: 0 for no effect and ±100 for the full control effect; potency is the fitted concentration of half-maximal effect.

SMILES | outcome | activity change, negative = cytotoxicity | Potency
CC(=O)Nc1ccc(-c2ccc3n(c2=O)C[C@H]2C[C@@H]3CN(C3CCN(C)CC3)C2)cc1 | – | -24.1% [at 172 µM] | –
CCOc1ccc(C(=O)N2CCC3(CC2)c2nccn2-c2ccccc2CN3C)cc1 | – | -21.5% | –
CN(C)[C@@H]1CN(C(=O)Cc2ccc(F)cc2)C[C@H]1CO | inactive | – | –
COc1ccccc1-c1cc([C@H]2CN3CC[C@H]2C[C@@H]3CNC(C)=O)n(C)n1 | – | -4.81% [at 172 µM] | –
O=[N+]([O-])c1ccc(N2CC3CCC(C2)N3CC(F)(F)F)nc1 | inactive | – | –
CNC1CCOCC1 | inactive [at 287 µM] | – | –
O=C([C@H]1CN2CCC1C[C@@H]2Cn1cc(CCO)nn1)N1CCCC1 (some centres not stated) | inactive [at 172 µM] | – | –
FC(F)(F)CN1C2CCC1CN(c1ccc(C(F)(F)F)nc1)C2 | – | -14.1% | –
Cc1ccc(C(=O)NC[C@H]2C[C@@H]3CCN2C[C@@H]3c2cc(-c3ccco3)nc(C)n2)cc1 | – | – | 79.4 µM (active)
O=C(COc1ccccc1)N1C[C@@H]2C[C@H](C1)c1c(-c3ccccc3F)ccc(=O)n1C2 | – | -23.1% [at 172 µM] | –
CCNC(=O)N1CC2CN(C(C)C)CC(C1)O2 | – | -6.72% | –
C#C[C@H]1CN2CC[C@H]1C[C@@H]2CNC(=O)C1CC1 | – | -2.38% [at 230 µM] | –
CCCNC(=O)OC[C@H]1C[C@@H]2CCN1C[C@@H]2c1cc(-c2ccc(OC)c(OC)c2)nn1C | – | -12.2% | –
O=C1NC2(Cc3ccccc31)CN(Cc1ccncc1)C2 | inactive [at 172 µM] | – | –
C#C[C@H]1CN2CC[C@H]1C[C@@H]2COC(=O)Nc1cc(OC)cc(OC)c1 | – | – | 100 µM (active)
CC(C)N1CC2CCC(C1)N2C(=O)N1CCCC1 | – | 4.58% [at 172 µM] | –
COc1ccccc1-c1cc([C@H]2CN3CC[C@H]2C[C@@H]3CNC(=O)c2ccco2)n(C)n1 | – | 4.65% [at 172 µM] | –
CC(C)N1C[C@@H]2OCC(=O)N(Cc3cccnc3)[C@@H]2C1 | – | -2.45% [at 230 µM] | –
COc1ccc(-c2cn(C[C@H]3C[C@@H]4CCN3C[C@@H]4C(=O)NCc3ccccc3)nn2)cc1 | – | -21% [at 172 µM] | –
O=C(Nc1ccc2n(c1=O)C[C@H]1C[C@@H]2CN(C(=O)c2ccccn2)C1)c1ccc(F)cc1 | – | -3.73% [at 172 µM] | –
O=C(NC[C@H]1C[C@@H]2CCN1C[C@@H]2CN1CCN(c2ncccn2)CC1)c1ccc(C(F)(F)F)cc1 | – | -17.4% | –

SMILES | outcome | activity change, negative = cytotoxicity | Potency
CCCCc1cn(C[C@H]2CC3CCN2C[C@@H]3C(=O)NCc2ccccc2)nn1 (some centres not stated) | – | -1.65% [at 172 µM] | –
O=C(Nc1ccc(Cl)cc1)N1C[C@@H]2C[C@H](C1)c1c(-c3ccccc3F)ccc(=O)n1C2 | – | -4.3% | –
Cn1cc(CN2CCN3C(=O)N(c4ccccn4)C[C@H]3C2)cn1 | inactive [at 172 µM] | – | –
O=C(NC1CCCCC1)N1C[C@@H]2C[C@H](C1)c1c(-c3ccccc3F)ccc(=O)n1C2 | – | -25.2% [at 172 µM] | –
COc1ccc(C(=O)NC[C@H]2C[C@@H]3CCN2C[C@@H]3c2cc(-c3ccccc3)nn2C)cc1 | – | – | 89.1 µM (active)
Cc1nc(-c2ccccc2)cc([C@H]2CN3CC[C@H]2C[C@@H]3CNC2CCOCC2)n1 | – | – | 31.6 µM (active)
COc1ccc([C@@H]2CN(C(=O)c3c(C)noc3C)[C@@H]3C4CCN(CC4)[C@@H]32)cc1 | – | -7.87% | –
CN(C)C(=O)[C@H]1CN2CCC1C[C@@H]2Cn1cc(-c2ccc(-c3ccccc3)cc2)nn1 (some centres not stated) | – | -17.4% [at 172 µM] | –
O=C([C@H]1CN2CCC1C[C@@H]2Cn1cc(-c2ccccc2)nn1)N1CCOCC1 (some centres not stated) | – | 0.574% [at 172 µM] | –
CN1C[C@H]2CN(Cc3cnn(C)c3)CCN2C1=O | – | -15.1% [at 230 µM] | –
Cc1ccc(S(=O)(=O)NC[C@H]2C[C@@H]3CCN2C[C@@H]3CN2CCN(c3ncccn3)CC2)cc1 | – | -6.41% | –
C=CCOc1c(Cl)cc(CNC(C)Cn2cccn2)cc1OC (configuration not stated) | – | -12.6% | –
CCC(CC)c1cc([C@H]2CN3CC[C@H]2C[C@@H]3CNC(=O)NCc2ccccc2)nc(-c2ccncc2)n1 | – | – | 28.2 µM (active)
CCCCc1cn(C[C@H]2C[C@@H]3CCN2C[C@@H]3C(=O)NCCNC(C)=O)nn1 | – | -2.52% [at 172 µM] | –
CC(C)C(=O)N1CCC2(CC1)NCc1ccccc1-n1ccnc12 | – | -12.3% | –
CCCS(=O)(=O)NC[C@H]1C[C@@H]2CCN1C[C@@H]2c1cc(C2CCCC2)nn1C | – | -26.7% [at 172 µM] | –
COc1cccc([C@H]2CN(c3cc(C)nc(N)n3)[C@@H]3C4CCN(CC4)[C@H]23)c1 | – | -20.8% | –
CC(=O)NCCNC(=O)[C@H]1CN2CCC1C[C@@H]2Cn1cc(-c2ccc(C(C)(C)C)cc2)nn1 (some centres not stated) | – | -3.54% | –
C=C[C@H]1CN2CC[C@H]1C[C@@H]2CNC(=O)c1ccc(C(F)(F)F)cc1 | – | -7.78% [at 172 µM] | –
CC[C@H]1CN2CC[C@H]1C[C@@H]2CNCc1cccc(C#N)c1 | – | -0.0855% [at 230 µM] | –
COc1cc2c(cc1-c1ccncc1)NC(=O)C21CCN(C(C)=O)CC1 | – | -19.9% [at 172 µM] | –

SMILES | outcome | activity change, negative = cytotoxicity | Potency
COc1ccc(-c2cc([C@H]3CN4CC[C@H]3C[C@@H]4CNC(=O)C3CC3)n(C)n2)cc1OC | – | -9.12% [at 172 µM] | –
CNC(C)c1ccc(Cl)cc1 (configuration not stated) | – | -18.1% [at 230 µM] | –
Cc1noc(C)c1C(=O)N1C2CCC1CN(Cc1cccnc1)C2 | – | -29.8% | –
Cc1ccccc1-c1ccc2n(c1=O)C[C@H]1C[C@@H]2CN(C(=O)CSCC(=O)O)C1 | – | -1.03% [at 172 µM] | –
Cn1nc(-c2ccc(F)cc2)cc1[C@H]1CN2CC[C@H]1C[C@@H]2CNCc1ccccn1 | – | – | 63.1 µM (active)
O=S1(=O)NCC2(CCN(Cc3ccc(Cl)s3)C2)Oc2ncccc21 (configuration not stated) | inactive | – | –
O=C(Nc1ccccc1)[C@H]1CN2CCC1C[C@@H]2Cn1cc(CO)nn1 (some centres not stated) | – | -2.81% [at 172 µM] | –
COc1ccc(-c2cc([C@H]3CN4CC[C@H]3C[C@@H]4CNC(=O)c3ccccc3)n(C)n2)cc1OC | – | -10.2% | –
CC[C@H]1CN2CC[C@H]1C[C@@H]2CNC(=O)c1ccc(N(C)C)cc1 | – | 4.54% [at 172 µM] | –
Cn1nc(-c2cccs2)cc1[C@H]1CN2CC[C@H]1C[C@@H]2CNC(=O)Nc1ccccc1 | – | – | 112 µM (active)
C#CCN1C(=O)[C@@H]2[C@H](c3ccccc31)[C@@H](C(=O)OCC)[C@@H](c1ccccc1)N2C(=O)COC | – | – | 44.7 µM (active)
COCC1CN(Cc2ccsc2)CC12CCNCC2 (configuration not stated) | – | -27.7% | –
C[S+](=O)([O-])N1CCC2(CC1)CC(c1cccnc1)=NO2 | – | 0.463% | –
CN(CCc1ccccn1)C[C@H]1CN2CC[C@H]1C[C@@H]2CNC(=O)c1ccccc1 | – | -30% [at 172 µM] | –
Cc1ccc([C@@H]2CN(Cc3ncc[nH]3)[C@@H]3C4CCN(CC4)[C@@H]32)cc1 | – | 3.55% | –
COCC(=O)NC[C@H]1C[C@@H]2CCN1C[C@@H]2CN1CCN(C)CC1 | – | -12.1% [at 172 µM] | –
CN(Cc1ccccc1)C[C@H]1CN2CC[C@H]1C[C@@H]2CNC(=O)Nc1cccc(C#N)c1 | – | – | 89.1 µM (active)
Cc1nc(-c2ccc(C(F)(F)F)cc2)cc([C@H]2CN3CC[C@H]2C[C@@H]3CNC(=O)c2ccco2)n1 | – | – | 20 µM (active)
COc1cc2c(cc1OCc1ccccc1)NC(=O)C21CCN(C(=O)C(C)C)CC1 | – | – | 89.1 µM (active)
COc1ccccc1-c1cc([C@H]2CN3CC[C@H]2C[C@@H]3CNC(=O)c2ccco2)nc(C)n1 | – | -23.8% [at 172 µM] | –
CC1=NOC2(CCN(Cc3c[nH]c4ccccc34)CC2)C1 | – | 4.67% [at 172 µM] | –

SMILES | outcome | activity change, negative = cytotoxicity | Potency
COc1ccc(CC(=O)N2C[C@@H]3CC[C@H](C2)N(CC2CCC2)C3)c(OC)c1 | – | -22.9% | –
COc1ccccc1-c1ccc(N2CC3CC(C2)c2cccc(=O)n2C3)nn1 (configuration not stated) | – | 1.75% | –
CCCCOC(=O)N1C[C@H](C(=O)OCC)[C@H]2c3ccccc3N(C)C(=O)[C@]21C | – | -18.1% [at 57.5 µM] | –
Cn1cccc1CN1CCC2(COc3ccncc3[S+](=O)([O-])N2)C1 (configuration not stated) | – | -7.93% | –
Cc1ccccc1OCC(=O)N1CCN(Cc2ccc(=O)n(C)c2)CC1 | – | -19.9% | –
O=C(NC[C@H]1C[C@@H]2CCN1C[C@@H]2CN1CCC(Cc2ccccc2)CC1)c1ccco1 | – | -25.4% [at 172 µM] | –
COc1cc2c(cc1OCc1ccncc1)NC(=O)C21CCN(c2ncccn2)CC1 | – | – | 100 µM (active)
Cn1nc(-c2cccs2)cc1[C@H]1CN2CC[C@H]1C[C@@H]2CNC(=O)CCCC(=O)O | inactive [at 172 µM] | – | –
CCCSc1ncc(CN2CC[C@H]3CNC[C@H]32)cn1 | – | -10.3% | –
FC(F)(F)CN1C2CCC1CN(c1cccc(Cl)n1)C2 | inactive | – | –
FC(F)(F)CN1C2CCC1CN(c1ccc(Cl)nn1)C2 | inactive | – | –
COc1cccc(C(=O)N2CCC3(CC2)NCc2ccccc2-n2ccnc23)c1 | – | -24.7% | –
C=CCN(C)C[C@H]1CN2CC[C@H]1C[C@@H]2CNC(=O)Nc1cccc(SC)c1 | – | – | 63.1 µM (active)
Cc1nc(-c2ccccc2)cc([C@H]2CN3CC[C@H]2C[C@@H]3CNC2CCN(C)CC2)n1 | – | – | 28.2 µM (active)
O=C(O)COCC(=O)N1C[C@@H]2C[C@H](C1)c1c(-c3ccc4ccccc4c3)ccc(=O)n1C2 | – | -2.71% [at 172 µM] | –
CCC(CC)c1cc([C@H]2CN3CC[C@H]2C[C@@H]3CNS(=O)(=O)Cc2ccccc2)nc(-c2ccncc2)n1 | – | – | 31.6 µM (active)
CC(C)NC(=O)NC[C@H]1C[C@@H]2CCN1C[C@@H]2CN1CCCC1 | – | 2.65% [at 172 µM] | –
Cc1ccc(S(=O)(=O)NC[C@H]2C[C@@H]3CCN2C[C@@H]3CN2CCSCC2)cc1 | – | 0.97% [at 172 µM] | –
Nc1cccc(-c2cn(C[C@H]3CC4CCN3C[C@@H]4C(=O)NCc3ccc(F)cc3)nn2)c1 (some centres not stated) | – | -7.43% [at 172 µM] | –
